Results: ChEMBL document CHEMBL1157539, “Thousands of chemical starting points for antimalarial lead identification” (Nature, 2010)

Legend:
Format in all cases: functional
Plasmodium falciparum [1] = assay: GSK_TCMDC: Inhibition of Plasmodium falciparum 3D7 in whole red blood cells, using parasite LDH activity as an index of growth. Test compounds present at 2uM
Plasmodium falciparum [2] = assay: GSK_TCMDC: Inhibition of Plasmodium falciparum Dd2 in whole red blood cells, using parasite LDH activity as an index of growth. Test compounds present at 2uM
HepG2 = assay: GSK_TCMDC: Percent inhibition of human HepG2 cell line. Test compounds present at 10uM.

Compound	Inhibition (Plasmodium falciparum [1])	Inhibition (Plasmodium falciparum [2])	Inhibition (HepG2)
Nc1cc(-c2cc3c(OCc4ccccc4)cccc3[nH]2)ccn1	85%	15%	23%
CS(=O)(=O)O.FC(F)(F)COc1ccc(CCNCCCCNCCc2ccc(OCC(F)(F)F)c3ccccc23)c2ccccc12	99%	70%	100%
CC(C)C[C@@H](NC(=O)NC1CCC(CCN2C3CCC2CC(OC(=O)C(CO)c2ccccc2)C3)CC1)C(O)(c1ccccc1)c1ccccc1 (some centres undefined)	95%	71%	21%
O=C(O)C(F)(F)F.c1cc(CNCc2ccc3c(c2)OCO3)cc(-c2cccc(CNc3ccc4ncccc4c3)c2)c1	98%	27%	18%
CCCNCc1ccc(-c2ccc(CN(CCOC)C(=O)c3ccccc3)cc2)nc1.O=C(O)C(F)(F)F	94%	25%	16%
Fc1cccc(COc2ccc(Nc3ncnc4ccc(C#C[C@H]5CCCN5)cc34)cc2Cl)c1	91%	26%	7%
CCCCCCCc1c(C)nc2c(OC)cccc2c1O	89%	85%	0%
Cc1cc(NCCc2ccccc2)nc(NC(=N)Nc2cccc(Cl)c2)n1	100%	100%	24%
CCOc1ccc(-c2nonc2NC(=O)c2cccc(Cl)c2)cc1OCC	100%	99%	0%
Cc1cc(N[C@@H](Cc2ccccc2)C(=O)NC2CCCC2)nc(NCCc2cccs2)n1.O=C(O)C(F)(F)F	99%	14%	0%
Cc1cc(C(=O)Nc2ccc3c(c2)CCN3C2CCN(Cc3cc(F)cc(F)c3F)C2)no1 (centres undefined)	95%	96%	0%
CCc1cn2c3c(cc(C(=O)N[C@@H](Cc4ccccc4)[C@H](O)CNC4CCCCC4)cc13)N(C)S(=O)(=O)C2.O=CO	99%	99%	20%
COc1ccccc1C1CCN(C2CCC(NC(=O)/C=C/c3ccc(C(F)(F)F)cc3)CC2)CC1 (centres undefined)	88%	7%	57%
CC(=O)c1cccc2[nH]c(C(=O)NC3CCC(CCN4CCc5ccc(C#N)cc5C4)CC3)cc12.Cl (centres undefined)	96%	0%	12%
CCN(CC)CCCC(C)N/C(=N\c1ccccc1Br)Nc1ccc(C#N)cc1O (centres undefined)	89%	0%	4%
CC(=O)N(C)c1cccc(C(=O)Nc2cccc(-c3ccc(-c4nc5cc(C(F)(F)F)ccc5[nH]4)cc3)c2)c1	90%	31%	63%
O=C(O)C(F)(F)F.O=S(=O)(NC1CCN(c2ccnc3cc(Cl)ccc23)C1)c1cccs1 (centres undefined)	100%	76%	6%
Cc1cc(-c2cc(Cl)ccc2Cl)no1	96%	97%	36%
O=C(NCCc1ccccc1F)c1cc(Br)cc(N2CCN(c3ccncc3)CC2)c1.O=C(O)C(F)(F)F	97%	67%	29%
O=C(Nc1ccc(Oc2ccccc2)cc1)N[C@@H](Cc1ccc(O)cc1)C(=O)NC1CCN(Cc2ccc(O)c([N+](=O)[O-])c2)C1 (some centres undefined)	100%	0%	0%
COc1ccc2[nH]ccc(=NN=CC=Cc3ccccc3)c2c1	100%	99%	11%
COc1cccc(C2=CC(C)(C)Oc3cc(OCCN(C)C)ccc32)c1.Cl	97%	96%	57%
N#Cc1ccc(N[C@@H](CC2CCCCC2)C(=O)Nc2ccc(-c3ccccc3)cc2)c2ccccc12.O=C(O)C(F)(F)F	100%	99%	34%
COc1cccc(C(=O)Nc2ccc(S(=O)(=O)c3cc4c(cc3OC)CCN(C)CC4)cc2)c1	86%	3%	0%
COc1ccccc1N1CCN(CCCCNC(=O)c2ccc(NC(=O)c3ccc(C(F)(F)F)cc3)cc2)CC1	100%	37%	25%
COc1ccc(NC(=O)c2ccc(-c3ccc(-c4cccnc4)cc3)c(C)c2)cc1OCCN(C)C.Cl	99%	73%	24%
NC1=NC(c2ccccc2)(c2ccccn2)C(=O)N1CCCc1ccccc1.O=C(O)C(F)(F)F (centres undefined)	85%	64%	0%
O=C(NCCCCCN1CCC(c2c[nH]c3ccccc23)CC1)c1ccc(-c2cccnc2)cc1	89%	10%	29%
